Results from PubChem BioAssay.
Calls of active or inactive are those of the source.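 How the source made its calls, unless noted: active means visual image review flags a hit and inhibition of aggregation exceeds 20%; inconclusive means visual hit but inhibition at or below 20%; inactive means no hit on visual image review.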

How the values were obtained:
[1] = inhibitors of TNFa-induced NFkB p65 translocation, primary screen, imaging, HUVEC, MLSMR starter and 10KST1 sets (AID 438;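 active means inhibition above 20% together with a positive visual image hit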;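 further: compound added about 3h40 before a 20 min TNFalpha stimulation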;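 on inhibition: signal is the nuclear over cytoplasmic p65 intensity ratio per well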); conditions: HUVEC TNFa-induced p65 nuclear translocation; cell count: measured here: nuclei count (cytotoxicity indicator), at 2.08 µM; inhibition: at 2 µM, stronger effect = higher value, 0% TNFa-plus-vehicle, 100% no-TNFa wells
[2] = reduction of polyQ htt aggregates in cells – imaging, exon1htt(103Q)mCFP cells, high-content imaging, primary screen (AID 483); conditions: exon1htt(103Q)mCFP cell line, aggregate imaging, at 2 µM; inhibition of aggregation: stronger effect = higher value; nuclei count: measured here: cell count, toxicity;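 further: compound exposure lasted 3 days before fixation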;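 on nuclei count: percent of the per-plate median nuclei count of sample wells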
[3] = endothelial E-selectin expression blockers – imaging, HUVEC, immunofluorescence, MLSMR starter and 10KST1 sets, primary screen (AID 487;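 active means visually confirmed hit in the image check and inhibition above 20%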;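 on inhibition: signal is fraction of cell area covered by stained E-selectin grains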;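 on nuclei count: 100% = median nuclei count of all wells on the same plate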); conditions: HUVEC TNFalpha-induced E-selectin immunofluorescence imaging, at 2 µM; inhibition: stronger effect = higher value; nuclei count: measured here: cell number, toxicity
[4] = target: Voltage-gated potassium channel subunit beta-2 (Rattus norvegicus) (UniProt P62483); test: inhibitors of rat Kvbeta2 reductase activity – biochemical, NADPH fluorescence, primary screen (AID 622;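 active means fluorescence slope higher than the sample average by over 3 SD, cut at about -0.22 in these data, passing the limit was not always enough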;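 further: slope of raw intensity against log time taken from 70 to 1610 s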); conditions: recombinant KvBeta, 4-cyanobenzaldehyde reduction, at 10 µM, stronger effect = higher value
[5] = target: Voltage-gated potassium channel subunit beta-2 (Rattus norvegicus) (UniProt P62483); test: enhancers of rat Kvbeta2 NADPH turnover – biochemical, NADPH fluorescence, primary screen (AID 623;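 active means NADPH fluorescence slope more negative than the mean of all samples by about 3 SD, 99.7% confidence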;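 further: fluorescence intensity change per second fitted from 20 to 320 s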); conditions: Recombinant KvBeta, NADPH fluorescence decrease slope, 10 min; at 10 µM; stronger effect = lower value
[6] = target: Alpha-2C adrenergic receptor (Homo sapiens) (UniProt P18825); test: compounds altering alpha2C-coupled GIRK flux – cell-based, HEK293 alpha2C/GIRK1/2, thallium flux, primary screen (AID 624;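 active means fluorescence slope after compound addition differing from the mean of all screened samples at 99.7% confidence, in either direction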;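 further: slope of fluorescence ratio to pre-addition baseline per second over 15 to 24 s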); conditions: thallium flux BTC fluorescence, at 10 µM, actives lie on both sides
[7] = blockers of RIG-like receptor reporter activation – cell-based, Sendai virus stimulus, luciferase, 10K MLSCN set, TLR/RLR signaling modifier project, primary screen (AID 602276;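 active means inhibition at or above 50% at 10 µM; inactive means inhibition below 50%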;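 further: firefly luciferase from ISG56 promoter only with Renilla not read in this screen; 0% = Sendai virus plus DMSO and 100% = medium plus DMSO without virus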); conditions: HEK293 RL24 IRF3 luciferase reporter, at 10 µM, stronger effect = higher value
[8] = TLR3 IRF3 reporter activation blockers – cell-based, poly I:C stimulus, luciferase, 10K MLSCN set, primary screen (AID 602277;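 active means inhibition of the reporter signal at or above 50%; inactive means inhibition below 50%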); conditions: HEK293-TLR3 RL24 IRF3 luciferase reporter, at 10 µM, stronger effect = higher value

Voltage-gated potassium channel subunit beta-2 (Rattus norvegicus), sequence (P62483 whole entry, looked up): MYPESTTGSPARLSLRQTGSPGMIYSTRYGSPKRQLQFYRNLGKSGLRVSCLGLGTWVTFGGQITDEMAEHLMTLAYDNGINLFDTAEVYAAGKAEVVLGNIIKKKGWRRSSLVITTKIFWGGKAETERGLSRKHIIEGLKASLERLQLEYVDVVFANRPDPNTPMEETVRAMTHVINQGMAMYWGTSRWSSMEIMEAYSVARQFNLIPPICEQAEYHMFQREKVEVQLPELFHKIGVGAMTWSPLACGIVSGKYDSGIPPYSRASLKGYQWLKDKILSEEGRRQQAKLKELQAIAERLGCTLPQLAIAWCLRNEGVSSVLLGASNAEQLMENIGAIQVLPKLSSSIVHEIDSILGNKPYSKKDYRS
Alpha-2C adrenergic receptor (Homo sapiens), sequence (P18825 whole entry, looked up): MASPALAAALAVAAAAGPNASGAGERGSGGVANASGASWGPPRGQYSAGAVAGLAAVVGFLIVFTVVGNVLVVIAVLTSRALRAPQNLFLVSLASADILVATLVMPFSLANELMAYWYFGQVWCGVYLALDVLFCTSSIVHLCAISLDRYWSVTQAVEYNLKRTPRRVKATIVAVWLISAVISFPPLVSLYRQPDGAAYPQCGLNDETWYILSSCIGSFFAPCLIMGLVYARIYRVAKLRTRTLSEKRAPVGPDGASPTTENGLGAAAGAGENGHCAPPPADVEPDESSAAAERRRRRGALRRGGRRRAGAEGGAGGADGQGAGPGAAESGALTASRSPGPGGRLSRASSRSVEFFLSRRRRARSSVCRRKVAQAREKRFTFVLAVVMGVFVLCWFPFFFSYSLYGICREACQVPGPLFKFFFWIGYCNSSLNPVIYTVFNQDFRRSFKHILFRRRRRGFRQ

Row | SMILES | cell count [1] | inhibition [1] | inhibition of aggregation [2] | nuclei count [2] [%] | inhibition [3] | nuclei count [3] [%] | fluorescence slope [4] | NADPH fluorescence slope [5] | slope [6] | inhibition [7] | inhibition [8]
1 | CCCCNC(=O)c1nc2ncc(Br)cn2n1 | 665 | 0% (inactive) | -12.4% (inactive) | 109 | 56.5% (inactive) | 81.1 | -0.442 (inactive) | -7.5e-05 (inactive) | 0.00578 (inactive) | 12.8% (inactive) | 22.4% (inactive)
2 | COC(=O)c1cc2oc(C)cc2n1CC(=O)Nc1ccc(C)c(C)c1 | 386 | 9.1% (inactive) | 6.1% (inactive) | 103 | -84.5% (inactive) | 115 | -0.337 (inactive) | -1.2e-05 (inactive) | 0.00552 (inactive) | -0.339% (inactive) | 4.84% (inactive)
3 | O=C(c1ccccc1F)N1CCN(Cc2cccc(Cl)c2)CC1 | 649 | 3% (inactive) | 10.9% (inactive) | 99.3 | -3.6% (inactive) | 98.3 | -0.654 (inactive) | 1.7e-05 (inactive) | 0.00876 (inactive) | 9.77% (inactive) | 10.5% (inactive)
4 | CC(NC(=O)C1CC1)C(c1cccs1)N1CCN(c2ccccc2)CC1 (stereo not given) | 884 | 4.2% (inactive) | -7.2% (inactive) | 100 | -17.3% (inactive) | 116 | -0.495 (inactive) | -3e-05 (inactive) | 0.00607 (inactive) | 6.3% (inactive) | 23.6% (inactive)
5 | COc1ccc(CN(Cc2nc3ccccc3c(=O)[nH]2)C(=O)NC2CCCCC2)cc1 | 389 | -8.4% (inactive) | 4.6% (inactive) | 100 | -95.3% (inactive) | 84.3 | -0.359 (inactive) | -2.1e-05 (inactive) | 0.00294 (inactive) | 15.1% (inactive) | 29.3% (inactive)
6 | O=C(CSc1nnnn1-c1ccccc1)c1cc2ccccc2oc1=O | 788 | -8.3% (inactive) | -9.6% (inactive) | 124 | -39.8% (inactive) | 117 | -0.647 (inactive) | -1.4e-05 (inactive) | 0.00672 (inactive) | 1.78% (inactive) | -14.1% (inactive)
7 | Cc1ccc(C)c(N2CCN(C(=O)CCCn3c(=S)[nH]c4cc5c(cc4c3=O)OCO5)CC2)c1 | 494 | 2.5% (inactive) | -3.8% (inactive) | 109 | -37.7% (inactive) | 114 | -0.433 (inactive) | 1.2e-05 (inactive) | 0.00641 (inactive) | 0.122% (inactive) | 17.7% (inactive)
8 | COc1cccc(C2C(C(N)=O)=C(C)Nc3nc(-c4ccccc4Cl)nn32)c1 (stereo not given) | 804 | -4% (inactive) | -14.6% (inactive) | 93.9 | -48.3% (inactive) | 110 | -0.416 (inactive) | -9.2e-05 (inactive) | 0.00547 (inactive) | 12.6% (inactive) | 40.8% (inactive)
9 | CCOC(=O)c1ccccc1NC(=O)N1CCn2c(C)ccc2C1CC (stereo not given) | 383 | 2.8% (inactive) | -42% (inactive) | 105 | -50.1% (inactive) | 110 | -0.579 (inactive) | -3.2e-05 (inactive) | 0.00545 (inactive) | -0.392% (inactive) | 8.3% (inactive)
10 | O=C1CC(N2CCN(c3ccc(Cl)c(Cl)c3)CC2)C(=O)N1 (stereo not given) | 361 | 0.7% (inactive) | -7.2% (inactive) | 87.1 | 25.6% (inactive) | 98.6 | -0.466 (inactive) | -4.7e-05 (inactive) | 0.00625 (inactive) | -2.47% (inactive) | 20.7% (inactive)
11 | COc1ccc(N2CCN(Cc3nc(-c4ccc(Cl)cc4Cl)no3)CC2)cc1 | 596 | -0.7% (inactive) | 4.9% (inactive) | 106 | -48.8% (inactive) | 122 | -0.421 (inactive) | -7.7e-05 (inactive) | 0.00526 (inactive) | 18.6% (inactive) | 22.1% (inactive)
12 | COCCNC(=O)C(c1cccc(OC)c1)N(Cc1cccs1)C(=O)Cn1nnc2ccccc21 (stereo not given) | 722 | -15.1% (inactive) | 8% (inactive) | 109 | -34.3% (inactive) | 109 | -0.622 (inactive) | -5.4e-05 (inactive) | 0.00445 (inactive) | 12.4% (inactive) | 20.1% (inactive)
13 | Cc1[nH]nc2c1C1(C(=O)N(Cc3ccc(Cl)cc3)c3ccccc31)C(C#N)=C(N)O2 (stereo not given) | 358 | 1.4% (inactive) | -1.1% (inactive) | 101 | -24.6% (inactive) | 114 | -0.338 (inactive) | -3.4e-05 (inactive) | 0.00523 (inactive) | 12.5% (inactive) | 0.315% (inactive)
14 | CC1(C)CC(=O)C2=C(C1)OC(N)=C(C#N)C2C1CC=CCC1 (stereo not given) | 569 | 2.4% (inactive) | 1.3% (inactive) | 119 | -52% (inactive) | 89.2 | -0.556 (inactive) | -1.7e-05 (inactive) | 0.00554 (inactive) | 16% (inactive) | 22.1% (inactive)
15 | Cc1ccc(N2CCN(CCc3nc4cc(NS(C)(=O)=O)ccc4n3C)CC2)cc1 | 322 | 7% (inactive) | 2% (inactive) | 90.6 | 21.6% (inactive) | 122 | -0.531 (inactive) | -3.7e-05 (inactive) | 0.00789 (inactive) | -11.6% (inactive) | -19.7% (inactive)
16 | Cn1c(=O)[nH]c(=O)c2c1nc(NC1CCCCC1)n2CC(=O)NC1CCCCC1 | 751 | -14.7% (inactive) | 12.1% (inactive) | 90.9 | 10.2% (inactive) | 105 | -0.4 (inactive) | 8.4e-06 (inactive) | 0.00653 (inactive) | 18.1% (inactive) | 21.1% (inactive)
17 | COc1ccc(OCCCC(=O)Nc2nncs2)cc1 | 296 | 22.6% (inactive) | 12.8% (inactive) | 95.6 | -32.3% (inactive) | 102 | -0.294 (inactive) | -3.4e-05 (inactive) | 0.00603 (inactive) | -0.71% (inactive) | 5.99% (inactive)
18 | Cc1ccc2cc(CN(CCN3CCCC3)C(=O)Nc3ccc(F)cc3)c(=O)[nH]c2c1C | 540 | -29.6% (inactive) | -45.2% (inactive) | 109 | -47.4% (inactive) | 111 | -0.587 (inactive) | 2.1e-05 (inactive) | 0.00603 (inactive) | 3.48% (inactive) | 16.1% (inactive)
19 | COCCNC(=O)C(c1ccc(C)o1)N(Cc1ccc(OC)cc1)C(=O)Cn1nnc2ccccc21 (stereo not given) | 249 | 7% (inactive) | -3.6% (inactive) | 93.1 | 25.3% (inactive) | 82.9 | -0.648 (inactive) | -1.9e-05 (inactive) | 0.00364 (inactive) | 10.1% (inactive) | 6.31% (inactive)
20 | CC(=O)Nc1ccc2c(c1)nc(CCNC(=O)c1ccccc1)n2C | 450 | 1.3% (inactive) | -15.3% (inactive) | 92.7 | -62.8% (inactive) | 170 | -0.54 (inactive) | -4.9e-05 (inactive) | 0.00514 (inactive) | 1.9% (inactive) | 98.7% (active)
21 | Nc1nc2n(n1)C(c1cccc(Br)c1)CC(c1ccccc1)N2 (stereo not given) | 645 | 13.8% (inactive) | -26.4% (inactive) | 114 | -39.6% (inactive) | 111 | -0.59 (inactive) | 9.1e-06 (inactive) | 0.00794 (inactive) | 13.2% (inactive) | 37% (inactive)
22 | c1cc(-c2nc3ccccc3o2)nc(-c2nc3ccccc3o2)c1 | 426 | 17% (inactive) | -10.7% (inactive) | 82.8 | 9.6% (inactive) | 113 | -0.39 (inactive) | -5.8e-05 (inactive) | 0.00362 (inactive) | 16.6% (inactive) | 30.1% (inactive)
23 | CCOC(=O)c1ccc2ncc(C(=O)OCC)c(NCCN(C)C)c2c1 | 770 | -3.3% (inactive) | -5.5% (inactive) | 94 | -63.4% (inactive) | 113 | -0.545 (inactive) | -3.1e-05 (inactive) | 0.00656 (inactive) | 10% (inactive) | 44% (inactive)
24 | COC(=O)c1ccc(C2CC(=O)Nc3cc(OC)c(OC)c(OC)c32)cc1 (stereo not given) | 416 | 3.3% (inactive) | 11.2% (inactive) | 90.4 | -82.3% (inactive) | 157 | -0.424 (inactive) | -3.3e-05 (inactive) | 0.00514 (inactive) | 11.7% (inactive) | 25.2% (inactive)
25 | COc1cccc(C(=O)N2CCCC(c3nc(-c4cccs4)no3)C2)c1 (stereo not given) | 446 | -25.5% (inactive) | 19.7% (inactive) | 74.5 | 22.9% (inactive) | 95.9 | -0.467 (inactive) | -3.3e-05 (inactive) | 0.00563 (inactive) | 24.8% (inactive) | -19.2% (inactive)
